# Assay outcomes (PubChem BioAssay)
# Rows were chosen to be rich in hits. Some 0.88% of all compounds tested hit in one or more screens of this group.
# CtBP-E1A inh: blocks the CtBP interaction with E1A; AlphaScreen GST-E1A/His-CtBP binding, 1536-well; hits give low values; activity change, % (test concentration not listed); 0.49% of 340,000 active; also: % is scaled to controls: 0 for no effect and ±100 for the full control effect
#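 Protein mix (5X: 125 nM each GST-E1A, His-CtBP) was incubated with pinned compound 2 h at 37 deg C in dark, in 50 mM Tris pH 8.0 buffer with 300 mM NaCl. Glutathione donor and nickel acceptor beads followed; AlphaScreen signal read after 1 h.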
# Six1-Eya2 inh: inhibitors of human Six1/Eya2 interaction; 0.56% of 360,000 active; activity change, % (no concentration beside the values); AlphaScreen GST-Six1/His-Eya2 binding, biochemical; hits give low values; Q15475+O00167; also: % is scaled to controls: 0 for no effect and ±100 for the full control effect
#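 Homogeneous AlphaScreen proximity assay pairing GST-Six1 with His-tagged Eya2 (added as 5X mix: 250 nM and 500 nM) in 50 mM Tris pH 8.0, 300 mM NaCl, 1 mM TCEP. Glutathione donor and nickel acceptor beads; 1 h, 37 °C, dark.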
# Glioma ERSR ind: induces the endoplasmic reticulum stress response in human glioma cells. AID 602332. Potency, µM, inactives show at the top dose activation, hits mostly activators. 0.02% of 420,000 active. U87-MG GRP78 promoter luciferase reporter, 16 h; active = well fitted curve in the direction sought with a large enough effect; inconclusive = small, poorly fitted or top-dose-only effect, or another doubt; inactive = no such curve, though single readings can be large; an effect the other way counts as inactive or inconclusive; also: potency is read from the fitted curve at half-maximal effect; series mostly up to about 76 µM; % of control where 0% means no effect; nearly all actives have a fitted effect of over 35% in size
#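 Stably transfected U87-MG glioma cells carrying a GRP78-based luciferase sensor; 16 h compound incubation. Luminescence end-point read 10 min after Bright-Glo addition at room temperature.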
# pAkt inh: inhibitors of Akt phosphorylation; Neuro2A IGF-stimulated pAkt S473 HTRF, 20 min; hits give low values; activity change, % for hits at 50 µM; 0.32% of 360,000 active; in the data active = activity change below about -80%; inconclusive = mostly about -51% to -80%; also: % is scaled to controls: 0 for no effect and ±100 for the full control effect
#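 Single-point screen (50 µM final compound) in Neuro2A cells stimulated 20 min with 6 nM IGF at 37 deg C. After lysis, Ser473-phosphorylated Akt read by HTRF (ex 330 nm, em 615/665 nm) as the 665/615 ratio.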
# RGS4 inhibitor: human RGS4 inhibition | P49798 | Transcreener GDP fluorescence polarization, RGS4-accelerated GTP hydrolysis | Potency, µM (top dose mostly 114 µM), without a hit: at the highest dose activity change, negative = inhibition, actives largely listed as inhibitors | 0.039% of 390,000 active; active = well fitted curve in the direction sought with a large enough effect; inconclusive = small, poorly fitted or top-dose-only effect, or another doubt; inactive = no such curve, though single readings can be large; an effect the other way counts as inactive or inconclusive; also: potency is read from the fitted curve at half-maximal effect; % is scaled to controls: 0 for no effect and ±100 for the full control effect; nearly all actives have a fitted effect of over 75% in size
# Target sequence (P49798 whole entry, looked up): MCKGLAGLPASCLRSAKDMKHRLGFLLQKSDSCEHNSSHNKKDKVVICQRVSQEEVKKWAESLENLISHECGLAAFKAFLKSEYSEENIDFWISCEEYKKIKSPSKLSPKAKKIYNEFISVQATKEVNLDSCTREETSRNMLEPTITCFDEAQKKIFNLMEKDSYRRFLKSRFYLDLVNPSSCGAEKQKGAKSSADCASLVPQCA
#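 MLSMR compounds (23 nl, pin-transferred) preincubated 10 min at room temperature with a 500nM (2x) first reagent, then RGS4 at 900nM (2x) plus Transcreener GDP mix added; fluorescence polarization (620/688 nm) read before and after 90 min at 30 °C.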
# Starred values were filed as active, the others as inactive; i = inactive; ? = inconclusive; nt = no result given; ! = not confirmed by another sample; [ ] = dose if it differs, or a comment. Rule as the data show it, unless noted: active = activity change below about -65%; inconclusive = mostly about -30% to -63%; inactive = weaker than that.
SMILES,CtBP-E1A inh,Six1-Eya2 inh,Glioma ERSR ind,pAkt inh,RGS4 inhibitor
COc1cc(C2C=C(C34CC5CC(CC(C5)C3)C4)NC(=S)N2)cc(OC)c1OC (stereo not given),-2,-20,-2%,-113%*,-34%
Cc1ccccc1-c1n[nH]c(=S)o1,4,7,-2%,-102%*,-6%
CC(C)C(=O)NC(c1ccc(Cl)cc1Cl)c1ccc2cccnc2c1O (stereo not given),nt,-14,-3%,i,-7%
Cc1c(C(=O)NCc2ccc3c(c2)OCO3)cnn1-c1ncc2c(n1)-c1ccccc1CC2,nt,nt,3%,nt,nt
CCc1cc[n+](CC(=O)c2ccc(F)cc2)cc1C(=O)O,nt,nt,-2%,nt,nt
Nc1[nH]c(=S)[nH]c(=O)c1N,nt,nt,-3%,nt,nt
Cn1nc(CC(=O)NC2CCCCCCCCCCC2)c2ccccc2c1=O,3,0,-3%,i,?
Cc1cc(=O)[nH]c(N/N=C/c2c(O)n(-c3ccccc3)c(=O)c3ccccc23)n1,?,-87*,-5%,i,1%
O=C(Oc1ccc(N2C(=O)C3C4CCC(C4)C3C2=O)cc1)c1ccco1 (stereo not given),2,-26,-3%,i,5%
COc1cccc(/C=N/NC(=O)c2ccc(=O)n(C)c2)c1O,-87*,-88*,-2%,i,-5%
O=C1C(Nc2ccc(O)cc2)=C/C(=N/S(=O)(=O)c2cccs2)c2ccccc21,?,-77*,-14%,i,-33%
Cc1ccc(C(=O)OCC(=O)NC2CCCCC2)o1,1,6,1%,i,-7%
O=C(CNCc1ccncc1)Nc1cc(S(=O)(=O)N2CCCCC2)ccc1Cl,nt,-1,-3%,i,-2%
Cc1cccc(C)c1Nc1c(-c2ccccn2)nc2ccccn12,nt,-84*,-5%,i,-39%
Nc1ccc(N=Nc2ccccc2)c2cccnc12,-73*,-65*,14%,i,-20%
O=C(Nc1ccc2nc(-c3ccco3)c(-c3ccco3)nc2c1)NC1CC1,?,-68*,-7%,i,?
Cc1ccc(S(=O)(=O)N2CCOCC2)cc1NC(=O)CNCc1ccccn1,-94*,-69*,2%,i,-4%[11.4 µM]
CC(=O)OCC(=O)[C@@]1(O)[C@H](C)C[C@H]2C3C[C@H](F)C4=CC(=O)C=CC4(C)C3[C@@H](O)CC21C (stereo not given in full),nt,nt,-2%,nt,nt
O=C(COc1cccc2cccnc12)Nc1ccccc1,1,8,1%,i,-13%
COc1ccc(Nc2ccc(S(=O)(=O)N3CCCCCC3)cc2[N+](=O)[O-])cc1,-66*,?,-2%,i,-6%
O=[N+]([O-])c1cc(Cl)cc(/C=N\Nc2ccccn2)c1O,-87*,-95*,-2%,i,-23%[11.4 µM]
O=C(Oc1c(CN2CCOCC2)cc(Cl)c2cccnc12)c1ccccc1,-78*,?,-1%,i,-17%
Cc1nc(-[n+]2nc(-c3ccncc3)nn2-c2ccccc2)sc1C,-88*,-91*,-6%,i,nt
COc1ccc(CNC(=O)c2cc(-c3ccc(OC)c(OC)c3)on2)cc1,2,0,-4%,i,-27%
COc1ccc(Cn2c(N)c(C#N)c3nc4ccccc4nc32)cc1OC,-23,-16,-7%,i,-7%
SMILES,CtBP-E1A inh,Six1-Eya2 inh,Glioma ERSR ind,pAkt inh,RGS4 inhibitor
COc1cc(CNc2ccc(N3CCOCC3)cc2)cc(Br)c1OC,nt,?,-2%,i,-31%
Nc1ccc2c(c1Cl)C(=O)c1ccc(N)c(Cl)c1C2=O,nt,-78*,3%,i,-9%
O=C(C[n+]1cccc2cc(Cl)ccc21)c1cccc([N+](=O)[O-])c1,nt,nt,-3%,nt,nt
Cc1[nH]c2ccccc2c1C(=O)COC(=O)c1ccccc1SCC(=O)N1CCCC1,nt,nt,-4%,nt,nt
NC(c1csc(Nc2ccc(C(=O)NCCCO)cn2)n1)c1ccccc1Cl (stereo not given),-77*,?,-4%,i,nt
C(=C\c1ccc2ccccc2n1)/c1cccnc1,nt,nt,-10%,nt,nt
CCCCCCCc1nc2c(=O)n(C)c3ccccc3c2o1,2,6,-2%,nt,-32%
OCCNc1nc(Nc2ccccc2)nc2ccccc12,-5,7,32µM*,i,-2%
CCc1nnc(NC(=O)C(NC(=O)c2ccccc2Cl)C(C)C)s1 (stereo not given),0,21,-4%,i,-7%
O=c1c(CO)cc(CO)cc(CO)c1O,nt,-90*,-5%,i,13%
O=S(=O)(O)c1ccc(O)c2cc(Nc3ccccc3)ccc12,-29,-73*,-2%,i,?
